SMILES strings stand for the structures. Hit rate of the full screen: of about 350,000 compounds, about 7,000 (2%) were called active. The full list was thinned out, with actives kept by preference. A number with no mark means an inactive call. No stated cut-off is given here; in the data, active means activation above about 40%; inconclusive means no clear call, values can overlap the other calls; inactive means below that.

The assay can be described thus: Bmi1 luciferase reporter increase in mESCs, primary screen, esBAF inhibitor project, mouse ES cells, Bmi1 luciferase knock-in, single point (AID 602393).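 Further: 0% = median of the plate's neutral control wells and 100% = double that signal; a rise in the Bmi1 reporter signal indicates esBAF inhibition.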 The note with it: 24 h, at 12.5 µM, active compounds read high, 100% = twice the neutral-well signal. Background: A reporter such as luciferase makes a cellular process visible.
As to `CCCn1c(C)cc(/C=C(\C#N)C(=O)OCC(=O)N(C)c2c(N)n(Cc3ccccc3)c(=O)[nH]c2=O)c1C`, the reporter increase is 9.72%.
With `O=C(NN=Cc1ccc2c(c1)CCC2)c1ccccc1O`, the reporter increase is 59.3% (active).
On to `Cc1cc(Cl)nc(NC(=O)Nc2cccc(Cl)c2)n1`, for which the reporter increase is 74.9% (active).
With `CCOC(=O)c1ccc(-c2ccc(C(=O)Nc3cccnc3)o2)cc1`, the reporter increase was 58.2% (active).
For the molecule `CN(C)CC(=O)Nc1ccc2c(c1)[C@@H]1C[C@H](CC(=O)NCc3ccc(-c4ccccc4)cc3)O[C@@H](CO)[C@@H]1O2`, the reporter increase was 16%.
Take `Cc1ccsc1/C=C1\SC(N2CCOCC2)=NC1=O`: the reporter increase was 57.3% (active).
For `O=C(C[C@@H]1CC[C@H]2[C@@H](COC[C@H](O)CN2S(=O)(=O)c2ccc(F)cc2)O1)N[C@H]1CCN(Cc2ccccc2)C1`, the reporter increase was 5.45%.
For the molecule `C[C@@H]1CN([C@H](C)CO)C(=O)CCCn2cc(nn2)CO[C@@H]1CN(C)C(=O)c1ccc2ccn(C)c2c1`, the reporter increase was -1.71%.
Then `O=C(Cc1ccncc1)NCC[C@H]1CC[C@H](NC(=O)C2CC2)[C@H](CO)O1`, with -2.52%; and `Cc1noc(C)c1S(=O)(=O)N(C)C[C@H]1Oc2ccc(NC(=O)Cc3ccccc3)cc2CC(=O)N([C@@H](C)CO)C[C@H]1C`, with 6.49%.
As to `CN(c1ccccc1)S(=O)(=O)c1cccc(NC(=O)Cc2ccc(Cl)cc2)c1`, the reporter increase is -11.6%.
As for `COCC(=O)Nc1ccc2c(c1)[C@H]1C[C@H](CC(=O)NCc3ccccn3)O[C@H](CO)[C@H]1O2`, the reporter increase was 0.452%.
In the case of `C[C@@H]1CCCCO[C@@H](CN(C)C(=O)NC2CCCCC2)[C@H](C)CN([C@@H](C)CO)C(=O)c2cc(NC(=O)Nc3ccc(F)cc3)ccc2O1` it was 3.77%; in that of `COCCN1CCN(C(=O)c2cc(COc3ccc(F)cc3Cl)on2)CC1`, -1.67%; in that of `C[C@H]1CN([C@@H](C)CO)C(=O)Cc2cc(NC(=O)Nc3cccc4ccccc34)ccc2O[C@@H]1CN(C)C`, -2.18%.
For `CC(=O)c1cccc(NC(=S)N2CCCC2)c1`, the reporter increase is 3.72%.
With `O=C(Nc1nnc(-c2ccc(Cl)cc2)o1)c1ccccc1Br`, the reporter increase is 17.7%.
As to `COc1ccc(C(C)(O)c2nc(-c3cc(F)cc(F)c3)cs2)cc1` (stereo not drawn), the reporter increase is -4.23%.
Consider `C[C@H](CO)N1C[C@H](C)[C@@H](CN(C)C)OCCCC[C@H](C)Oc2ccc(NC(=O)C3CCCCC3)cc2C1=O`, for which the reporter increase was -0.46%.
Then `CC(=O)c1cc(C#N)c(SCC(=O)C(C)(C)C)nc1C`, with 50.6% (active); and `C[C@@H]1CCCCO[C@H](CN(C)C(=O)Cc2ccccc2)[C@H](C)CN([C@H](C)CO)C(=O)c2cc(NS(=O)(=O)c3cn(C)cn3)ccc2O1`, with 5.86%.
With `Cc1ccc(S(=O)(=O)Oc2ccc(/C=N/NC(=O)c3ccncc3)cc2)cc1`, the reporter increase was 4.2%.
As to `CSc1ccccc1NC(=O)c1cc(Cl)sc1Cl`, the reporter increase was -9.78%.
